# From PubChem BioAssay AID1745853 (National Center for Advancing Translational Sciences (NCATS), 2022)
# Hit rate of the full screen: of about 25,000 compounds, about 970 (3.9%) were called active. Roughly 8% stayed inconclusive and do not appear here. The rule behind the calls is not given here. What follows is part of a selection rich in actives, with near analogues and random picks from the rest.
# Columns and labels:
# Experiment in all cases: Primary Screen for Target Class Profiling of Small Molecule Inhibitors of Methyltransferases
# [1] = target: Catechol O-methyltransferase (Homo sapiens) (UniProt P21964); conditions: purified enzyme, MTase-Glo SAH luminescence; activity change, negative = inhibition: at 40 µM, stronger effect = lower value; outcome: 40 uM
# Sequence of Catechol O-methyltransferase (Homo sapiens) (P21964 whole entry, looked up): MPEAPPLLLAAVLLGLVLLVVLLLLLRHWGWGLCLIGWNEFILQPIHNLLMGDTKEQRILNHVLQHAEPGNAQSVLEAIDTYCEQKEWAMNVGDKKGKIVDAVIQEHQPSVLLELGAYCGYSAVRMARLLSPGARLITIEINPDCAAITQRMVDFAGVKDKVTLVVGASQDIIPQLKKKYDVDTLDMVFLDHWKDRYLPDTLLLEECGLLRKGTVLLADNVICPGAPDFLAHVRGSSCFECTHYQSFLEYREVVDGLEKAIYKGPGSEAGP
# How it was run: (§1)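 Each enzyme was assayed with SAM and its substrate. SAH formation detected by MTase-Glo luminescence; single-point 40 uM screen[…].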
# [2] = target: Glycine N-methyltransferase (Homo sapiens) (UniProt Q14749); conditions: purified enzyme, MTase-Glo SAH luminescence; measured here: GNMT inhibition; at 40 µM; stronger effect = lower value
# Sequence of Glycine N-methyltransferase (Homo sapiens) (Q14749 whole entry, looked up): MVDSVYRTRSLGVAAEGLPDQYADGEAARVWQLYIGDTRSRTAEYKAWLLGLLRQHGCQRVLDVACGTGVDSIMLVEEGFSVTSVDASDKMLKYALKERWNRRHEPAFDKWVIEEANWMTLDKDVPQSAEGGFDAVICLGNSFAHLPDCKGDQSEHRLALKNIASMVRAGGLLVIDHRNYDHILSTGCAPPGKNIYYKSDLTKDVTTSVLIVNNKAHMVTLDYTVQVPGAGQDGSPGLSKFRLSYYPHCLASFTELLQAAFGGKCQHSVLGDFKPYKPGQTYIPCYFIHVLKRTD
# How it was run: as §1
# [3] = target: Guanidinoacetate N-methyltransferase (Homo sapiens) (UniProt Q14353); conditions: purified enzyme, MTase-Glo SAH luminescence; measured here: GAMT inhibition; at 40 µM; stronger effect = lower value
# How it was run: as §1
# [4] = target: Histamine N-methyltransferase (Homo sapiens) (UniProt P50135); conditions: purified enzyme, MTase-Glo SAH luminescence; measured here: HNMT inhibition; at 40 µM; stronger effect = lower value
# Sequence of Histamine N-methyltransferase (Homo sapiens) (P50135 whole entry, looked up): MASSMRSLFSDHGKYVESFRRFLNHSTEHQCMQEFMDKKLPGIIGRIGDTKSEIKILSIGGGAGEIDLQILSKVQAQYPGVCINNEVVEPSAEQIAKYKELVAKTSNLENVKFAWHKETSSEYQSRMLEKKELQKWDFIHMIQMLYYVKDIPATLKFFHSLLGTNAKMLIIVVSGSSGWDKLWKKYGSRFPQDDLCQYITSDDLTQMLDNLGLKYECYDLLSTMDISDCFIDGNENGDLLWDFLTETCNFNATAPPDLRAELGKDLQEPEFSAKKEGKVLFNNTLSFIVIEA
# How it was run: as §1
# [5] = target: Nicotinamide N-methyltransferase (Homo sapiens) (UniProt P40261); conditions: purified enzyme, MTase-Glo SAH luminescence; measured here: NNMT inhibition; at 40 µM; stronger effect = lower value
# Sequence of Nicotinamide N-methyltransferase (Homo sapiens) (P40261 whole entry, looked up): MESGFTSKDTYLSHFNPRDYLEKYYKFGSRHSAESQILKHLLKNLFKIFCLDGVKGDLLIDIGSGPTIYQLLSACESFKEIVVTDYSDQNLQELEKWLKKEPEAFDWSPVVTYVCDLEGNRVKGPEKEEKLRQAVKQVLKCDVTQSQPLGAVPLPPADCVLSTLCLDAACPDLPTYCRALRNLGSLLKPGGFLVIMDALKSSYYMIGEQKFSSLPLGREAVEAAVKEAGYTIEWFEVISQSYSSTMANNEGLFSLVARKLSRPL
# How it was run: as §1
# [6] = target: Phenylethanolamine N-methyltransferase (Homo sapiens) (UniProt P11086); conditions: purified enzyme, MTase-Glo SAH luminescence; measured here: PNMT inhibition; at 40 µM; stronger effect = lower value
# Sequence of Phenylethanolamine N-methyltransferase (Homo sapiens) (P11086 whole entry, looked up): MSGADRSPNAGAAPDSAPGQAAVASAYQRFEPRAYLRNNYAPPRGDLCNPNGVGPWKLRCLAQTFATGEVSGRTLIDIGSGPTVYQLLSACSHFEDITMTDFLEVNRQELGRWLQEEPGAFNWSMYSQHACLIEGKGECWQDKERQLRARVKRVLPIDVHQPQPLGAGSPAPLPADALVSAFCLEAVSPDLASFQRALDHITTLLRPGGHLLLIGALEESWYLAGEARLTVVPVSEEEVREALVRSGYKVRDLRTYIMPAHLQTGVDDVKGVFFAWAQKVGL
# How it was run: as §1
# % is set by controls: 0 for no effect and ±100 for the full control effect.
Compound,"activity change, negative = inhibition [1]","activity change, negative = inhibition [2] [%]","activity change, negative = inhibition [3] [%]","activity change, negative = inhibition [4] [%]","activity change, negative = inhibition [5] [%]","activity change, negative = inhibition [6] [%]"
COc1cc2ncnc(Nc3cccc(Cl)c3F)c2cc1OC(=O)N1CCN(C)C[C@H]1C,-20.9% (inactive),-14.7,0.224,-20.1,-5.9,-15.1
COc1cc(C)c(C(=O)Oc2cc(C)c(C(=O)Oc3cc(C)c(C(=O)NC(C)C(=O)O)c(O)c3)c(O[C@@H]3O[C@H](CO)[C@@H](O)[C@H](O)[C@H]3OC(C)=O)c2)c(OC)c1 (stereo not given in full),-0.843% (inactive),-0.029,0.21,6.89,-10.4,-0.399
COC(=O)c1ncn2c1C(=O)N(Cc1ccc(OC)cc1)C(C)(C(=O)NCc1ccccc1)C2 (stereo not given),-12.8% (inactive),-10.1,-0.727,-7.43,-6.98,-9.09
COC(=O)C(C)C1CCC2(C)C(=O)C=CC(C)(O)C2C1O (stereo not given),-21.2% (inactive),0.317,3.5,4.59,-8.83,5.47
COCCCn1c(=O)[nH]c2cccnc21,-9.36% (inactive),-5.17,-6.2,-1.12,-14.7,9.39
CCCN1C(=O)c2c(C(=O)NCc3ccc(OC(C)C)cc3)ncn2CC1(C)C(=O)NCc1ccccc1 (stereo not given),7.93% (inactive),0.786,0,10.9,0.527,8.93
COc1ccccc1N1CCN(S(=O)(=O)c2cc3c(cc2C)n(C)c(=O)n3C)CC1,8.56% (inactive),5.66,0,4.91,-2.8,0.426
COc1c(C)c(OCC=C(C)C)cc2c1C(=O)NC2=O,2.98% (inactive),1.17,8.39,6.71,-18,-15.7
O=C1N2CCCC2CN1C1CCN(Cc2ccsc2)CC1 (stereo not given),3.52% (inactive),-1.71,0.192,0.939,-3.94,6.61
O=C(/C=C/c1ccc(CN(CCO)CCc2c[nH]c3ccccc23)cc1)NO,19.6% (active),-17.2,–,-68.8,-31,12.3
Cc1ccc(Cn2c(=O)c3ccc(C(=O)NC(C)C)cc3n3c(=O)n(Cc4cccc(F)c4)nc23)cc1,6.38% (inactive),4.35,1.49,7.79,5.05,6.91
Cc1cc2c(cc3n2CC(C)(C(=O)NC2CCCCCC2)N(Cc2cccs2)C3=O)o1 (stereo not given),-1.18% (inactive),-9.3,4.66,-6.23,-21,-2.94
CCCn1c(=O)c2ccc(C(=O)NC3CCCC3)cc2n2c(=O)n(Cc3ccc(F)cc3Cl)nc12,-1.77% (inactive),-1.81,-0.898,5.95,-5.65,-1.78
CCC(C)N1Cc2cc(NC(=O)c3ccc([N+](=O)[O-])cc3)ccc2OCC1=O (stereo not given),-3.17% (inactive),-7.2,-10.5,-3.63,-19.6,-7.68
CCNC(=O)N1CC[C@H]2CC(=O)N(Cc3cccnc3)CC[C@H]2C1,-8.99% (inactive),-6.64,-7.68,-5.27,-14.8,-11.5
O=C(CCc1nnc2ccc(NCCCN3CCCC3=O)nn12)NCc1ccccc1Cl,10.2% (inactive),1.96,2.26,10.9,1.3,9.12
CCC1CCCCN1C(=O)Cn1c(=O)oc2cc(S(=O)(=O)N3CCCC3)ccc21 (stereo not given),1.3% (inactive),-2.17,1.65,-2.01,0.211,-0.075
CCC(CC)C(=O)NC[C@H]1O[C@@H](CC(=O)N2CCC(C)CC2)[C@H](O)[C@@H]1O,0.159% (inactive),-5.41,-3.2,0.02,-4.29,-0.431
CC(=O)c1ccc2c(c1)[C@H](NC(=O)c1ccc(F)c(Cl)c1)[C@H](O)C(C)(C)O2,-7.4% (inactive),-1.85,-7.24,-2.99,-18.7,-13.1
CC[C@@H](c1ccc(F)c(F)c1)n1c(C(=O)OC)c(-c2ccno2)[nH]c1=S,6.91% (inactive),1.62,4.04,10.6,-18.4,-1.86
C[C@@H]1CC[C@]2(C(=O)O[C@@H]3O[C@H](CO)[C@@H](O)[C@H](O)[C@H]3O)CC[C@]3(C)C(=CCC4[C@@]5(C)C[C@@H](O)[C@H](O)[C@](C)(C(=O)O)C5CC[C@]43C)[C@@H]2[C@]1(C)O (stereo not given in full),4.37% (inactive),6.36,4.44,15.1,-9.25,7.5
COc1ccccc1CCN1C(=O)c2ccc(-c3ccco3)n2CC1(C)C(=O)NC1CCCCCC1 (stereo not given),-0.859% (inactive),-4.07,0,-1.27,-3.86,-2.83
COC(=O)c1ncn2c1C(=O)N(Cc1cc(OC)ccc1OC)C(C)(C(=O)NCc1ccccc1)C2 (stereo not given),-9.56% (inactive),-4.3,3.99,-2.02,-4.11,-4.82
CCOC(=O)CC1(NC(=O)N2CCn3cccc3C2Cc2ccccc2)CCCCC1 (stereo not given),-25% (inactive),-7.26,-5.73,-9.85,-17.7,-40.7
COc1cccc(C(=O)N(CC(C)C)CC2CN(C(=O)Nc3ccccc3)CCO2)c1 (stereo not given),-3.51% (inactive),-5.73,-3.93,-3.02,-7.14,0.149
CC(=O)N(C1CCOCC1)C1CCN(S(=O)(=O)c2ccc3c(c2)OCCO3)CC1,14.5% (inactive),6.17,0,15.9,5.83,10

Compound,"activity change, negative = inhibition [1]","activity change, negative = inhibition [2] [%]","activity change, negative = inhibition [3] [%]","activity change, negative = inhibition [4] [%]","activity change, negative = inhibition [5] [%]","activity change, negative = inhibition [6] [%]"
Cc1ccc(NC(=O)Cn2nc3n(C(C)C)c(=O)c4ccc(C(=O)NC5CCCCC5)cc4n3c2=O)cc1,2.74% (inactive),4.18,4.48,8.87,1.86,2.8
CCCCN1C(=O)c2cc(C(=O)NCc3cccc(OC)c3)nn2CC1(C)C(=O)NC1CCCC1 (stereo not given),4.35% (inactive),5.79,1.34,1.56,5.98,5.6
CCCCOc1ccc(CNC(=O)c2cc3n(n2)CC(C)(C(=O)NCc2ccccc2)N(C)C3=O)cc1 (stereo not given),6.54% (inactive),8.47,0.793,9.19,11.5,7.21
CCCN1C(=O)c2cc(C(=O)N3CCC(C)CC3)nn2CC1(C)C(=O)NC1CCCC1 (stereo not given),-0.787% (inactive),-3.38,3.26,4.03,-4.98,-1.07
O=C(NCc1cc2n(n1)CCCN(C1CCCCC1)C2)c1cccc(F)c1,-1.85% (inactive),-1.07,-0.04,-13,-2.3,3.54
COCCn1c(=O)c(C(=O)N2CCN(C(C)=O)CC2)nc2cccnc21,-9.78% (inactive),-6.01,-10.4,-3.36,-14,-5.78
N#CSc1cc(SC#N)c(N)nc1N,-62.1% (active),-92.7,-77.3,-92.3,-58.6,-40.8
Nc1ccc2c3c(cccc13)C(=O)NC2=O,-69.4% (active),-41.1,-13,-8.7,-18.3,-8.01
CCOC(=O)c1cc2n(n1)CC(C)(C(=O)NC1CCCC1)N(c1ccc(C)cc1)C2=O (stereo not given),2.4% (inactive),-0.39,4.54,3.6,-0.074,2.88
COc1cc2c(cc1O)NC(=O)CC2c1cn[nH]c1-c1cc(C)ccc1C (stereo not given),-43% (active),-48.4,-38.7,-60.8,-38.3,-13.5
CC1=C(C(=O)O)/C(=C/CO[C@@H]2O[C@H](COC(=O)/C=C/c3ccc(O)cc3)[C@@H](O)[C@H](O)[C@H]2O)C(O)C1 (stereo not given in full),-20.2% (inactive),4.68,4.63,9.32,-5.67,0.561
CCN(CC)CCCCNc1ncc2cc(-c3c(Cl)cccc3Cl)c(NC(=O)NC(C)(C)C)nc2n1,-1.2% (active),-7.18,10.6,-54.9,-20.4,0.23
CCCC1c2ccc(C)n2CCN1C(=O)Nc1ccc(OCC)cc1 (stereo not given),1.32% (inactive),1.56,0,-0.12,2.78,1.21
CCCCNC(=O)CCc1nnc2n(CC(C)C)c(=O)c3ccccc3n12,3.12% (inactive),-1.98,4.49,5.26,4.71,-0.917
CN(CC(=O)N1CCC2(CCNCC2)CC1)Cc1cccnc1,-5.94% (inactive),-3.63,-4.3,-5.87,-4.19,-3.85
Cn1nccc1C(=O)N1CCC(Cc2nc(C3CC3)n[nH]2)C1 (stereo not given),-2.8% (inactive),-3.99,-1.84,-1.69,-5.4,-4.14
COc1ccc(CNc2nc3c(S(=O)(=O)c4ccc(C)cc4)nnn3c3ccccc23)cc1,-0.038% (inactive),-2.81,0.613,3.99,0,-4.71
CCCCCCc1cc2c(-c3ccccc3)cc(=O)oc2cc1OCC(N)=O,-7.58% (inactive),-9.86,1.37,-0.051,-9,-8.85
Cc1cnc(C2CCC2)n1C1CCN(C(=O)CCC2CCCC2)CC1,-0.614% (active),-2.95,3.19,-52.2,-10.2,12.5
Cc1cccc(-c2nnn3c2nc(N2CCC(C)CC2)c2ccccc23)c1,-0.09% (inactive),-5.45,0.818,1.53,-1.89,-5.11
CC1(C=O)CC[C@]2(C(=O)O[C@@H]3O[C@H](CO)[C@@H](O)[C@H](O)[C@H]3O)CC[C@]3(C)C(=CCC4[C@@]5(C)C[C@H](O)[C@H](O[C@@H]6OC[C@@H](O)[C@H](O)[C@H]6O)[C@@](C)(CO)C5CC[C@]43C)C2C1 (stereo not given in full),-12.2% (inactive),-0.721,-3.55,-5.71,-15.1,2.58
O=C(Nc1ccccc1Cl)N1CCn2cccc2C1Cc1ccccc1 (stereo not given),8.91% (inactive),-4.49,0,0.539,-1.29,1
Cc1noc(C)c1S(=O)(=O)NCCC1CN(c2cnn(C)c(=O)c2)CCO1 (stereo not given),4.53% (inactive),-1.17,-2.35,0.773,-1.18,5.68
O=C(CCn1ccc2cc(S(=O)(=O)N3CCCC3)ccc21)NCc1cccc(Cl)c1,-5.13% (inactive),-5.66,0,-0.957,-15.3,-7.6
CCn1ccnc1CN(C)C(=O)c1cc(COc2ccccc2F)[nH]n1,4.03% (inactive),-2.18,-0.135,-1.52,-4,-1.63
